# Source: PubChem (National Center for Advancing Translational Sciences (NCATS))
# An excerpt weighted towards active compounds, which were near 17% of everything screened.
# ATXN2 expr inh: reduces ATXN2 reporter expression in HEK-293 cells; HEK-293 ATXN2-luciferase reporter, luminescence, 24 h; Potency, µM (doses to about 57 µM), for inactives: top-dose activity change, negative = inhibition, most hits filed as inhibitors; 0.72% of 360,000 active; AID 1745845; also: % is scaled to controls: 0 for no effect and ±100 for the full control effect; nearly all actives have a fitted effect of over 55% in size
#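 qHTS (up to 57 uM final) was run with 24 h compound exposure of reporter cells at 37 °C. Each well was multiplexed: SteadyGlo luminescence measured ATXN2-luciferase expression after a fluorogenic Gly-Phe-AFC viability readout (25 uM final).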
# ATXN viability: cell viability loss in ATXN counter-screen | S2 cells (HEK-293 line with an ATXN2-luciferase reporter) viability, CellTiter-Fluor protease fluorescence, 24 h | 0.49% of 400,000 active | Potency, µM (doses to about 56.7 µM), hits mostly cytotoxic | AID 651635; also: nearly all actives have a fitted effect of over 40% in size
# TDP1 cell noCPT: qHTS for Inhibitors of human tyrosyl-DNA phosphodiesterase 1 (TDP1): qHTS in cells in absence of CPT. DT40 Tdp1-/- hTDP1 cells, no CPT, ATP luminescence, 48 h. Potency, µM (titrated, usually from 46.2 µM), for inactives: at the top dose activity change, negative = growth inhibition, hits mostly inhibitors. 15% of 420,000 active. AID 686978, 2013; also: % is scaled to controls: 0 for no effect and ±100 for the full control effect; nearly all actives have a fitted effect of over 55% in size
#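 Growth kinetics read by CellTiter-Glo luminescence after ≥48 hr at 37 °C. Cells: DT40 Tdp1-/- stably carrying human TDP1, 400 per well, compound exposure in the absence of CPT (DMSO vehicle).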
# TDP1 cell CPT: growth inhibition of DT40 Tdp1-/-;hTDP1 cells with camptothecin (screen for TDP1 inhibitors); Potency, µM (top dose mostly 46.2 µM), for inactives: at the top dose activity change, negative = growth inhibition, hits mostly inhibitors; chicken DT40 Tdp1-/-;hTDP1 cells + 20 nM CPT, ATP luminescence, 48 h; AID 686979; 12% of 420,000 active; also: % is scaled to controls: 0 for no effect and ±100 for the full control effect; nearly all actives have a fitted effect of over 55% in size
#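 Chicken DT40 Tdp1-/- cells complemented with human TDP1, 400 cells/well, exposed to compounds plus 20 nM camptothecin for at least 48 h at 37 C; viability read as ATP content by CellTiter-Glo luminescence.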
# TGFb SMAD3 inh: blocks TGF-b signaling. HepG2 CAGA-GFP TGF-b/SMAD3 reporter, GFP fluorescence, 18 h; TGF-beta stimulated, 500 pg/mL final. Potency, µM (series often up to 46.1 µM), for the others: at the highest dose activity, negative = inhibition, hits mostly inhibitors. 1.2% of 410,000 active. AID 588855; also: % is scaled to controls: 0 for no effect and ±100 for the full control effect; nearly all actives have a fitted effect of over 65% in size
#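 Inhibition of TGF-beta-driven CAGA-GFP reporter expression in HEPG2 cells is measured by cellular GFP fluorescence after 18 h stimulation with 500 pg/mL recombinant TGF-beta in 1% FBS medium at 37 degrees C.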
# HepG2 tox: HepG2 cytotoxicity, counter-screen for TGF-b inhibitors; HepG2 CAGA-GFP viability, ATP luminescence, 18 h; Potency, µM (titrated, usually from 46.1 µM), for the others: top-dose activity change, negative = cytotoxicity, most hits filed as cytotoxic; 0.76% of 410,000 active; AID 588856
#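 HepG2 CAGA-GFP cells (1000/well, DMEM with 1% FBS) received compound, then TGF-beta at 500 pg/mL final, and were incubated 18 hours at 37 degrees C. Viability was read by CellTiter-Glo luminescence. Media-only wells were set as complete cell-killing and DMSO as no toxicity.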
# Active calls of the source: *; i = inactive; ? = inconclusive; · = no result given; ! = a repeat was not active. Calls follow the shape of the dose curve; as a rule, active = well fitted curve in the direction sought with a large enough effect; inconclusive = small, poorly fitted or top-dose-only effect, or another doubt; inactive = no such curve, though single readings can be large; an effect the other way counts as inactive or inconclusive. Potency is read from the fitted curve at half-maximal effect.
SMILES,ATXN2 expr inh,ATXN viability,TDP1 cell noCPT,TDP1 cell CPT,TGFb SMAD3 inh,HepG2 tox
COc1ccc(-n2nc(C(=O)Nc3ccc(Cl)cn3)c3c4ccccc4n(C)c3c2=O)cc1Cl,-2%,i,-1%,10%,0%,-9%
O=C(Cc1coc2cc(O)ccc12)NNC(=O)c1ccc(Br)s1,-1%,i,-23%,-25%,0%,-8%
CCCCN1CCc2c1nc1ccc(Br)cc1c2N,?,·,23µM*,?,?,16µM*
COc1ccc(CCNS(=O)(=O)c2cc(-c3onc(C)c3C)ccc2OC)cc1OC,·,·,?,-24%,-11%,0%
C=Cc1ccc(Cn2c(C)c(C(=O)NCCC#N)sc2=O)cc1,9%,i,-13%,-2%,5%,0%
COc1cccc(CCc2nc3ccccc3c(=O)n2N)c1,·,i,21µM*,?,-16%,-12%
O=C(CCC1CCCN(C(=O)Cc2cccc(F)c2)C1)N1CCN(c2ccccn2)CC1 (centres undefined),-19%,i,-20%,-2%,12%,-1%
Cc1cc(C)c2nc(NNC(=O)c3cc(=O)c4ccccc4o3)sc2c1,8%,i,?,29µM*,?,-56%
CCOC(=O)c1cc2c(=O)n3ccccc3nc2n(Cc2ccco2)c1=NC(=O)c1ccc(Br)cc1,·,·,-83%,18µM*,?,-15%
CC1(C)CC(=O)/C(=C(\O)CCCN2C(=O)c3ccccc3C2=O)C(=NCCO)C1,-16%,?,-10%,-4%,10%,-29%
O=C1N=C(N2CCOCC2)S/C1=C/c1ccc(-c2ccc(F)cc2)o1,-22%,i,21µM*,?,13%,-37%
CCS(=O)(=O)c1cccc(C(=O)Nc2ccc(-c3nc4ccccc4s3)c(O)c2)c1,·,·,?,?,?,0%
CCOC(=O)C1CCN(C(=O)c2ccc(S(=O)(=O)Nc3ccccc3OC)cc2)CC1,-10%,i,?,9.2µM*,1%,5%
CN(C)Cc1ccccc1-c1cc(NCc2ccccc2)ncn1,·,·,6%,-7%,·,·
c1ccc2c(N3CCNCC3)nc(-c3ccc4c(c3)OCO4)nc2c1,·,·,21µM*,?,·,·
O=C(C1CCN(c2ncnc3c2nc2n3CCCCC2)CC1)N1CCN(c2ccccc2F)CC1,·,?,21µM*,?,?,-22%
Cn1c(=O)[nH]c(=O)c2c1nc(CN1CCN(c3ccccc3F)CC1)n2Cc1ccc(F)cc1,·,·,-27%,-25%,-19%,-17%
CCC(Cc1ccccc1)NC(=O)CCS(=O)(=O)c1cc2c(cc1Cl)NC(=O)CO2 (centres undefined),-5%,i,·,·,19%,-13%
COCCNC(=O)c1cc2c(c(-c3cccc(C#Cc4ccc(OC)c(OC)c4)c3)n1)[C@@H](CCO)N(S(=O)C(C)(C)C)C2 (some centres undefined),0%,?,?,?,-1%,-6%
CCOc1ccccc1NC(=O)CSc1nnc(CNC(=O)c2c(F)cccc2Cl)o1,6%,i,7%,5%,-8%,1%
CCC(C)(C)n1nnnc1C(c1ccc(O)c(OC)c1)N1CCc2ccccc2C1 (centres undefined),16%,i,13µM*,7.3µM*,?,-3%
CC(=O)Cc1nsc(NC(=O)c2ccc(-c3ccc(Cl)cc3Cl)o2)n1,19%,i,?,-9%,5%,-1%
C/C(=N/NC(=O)c1cccs1)c1c(C)[nH]n(-c2nc3ccccc3s2)c1=O,?,i,2.3µM*,3.7µM*,-27%,1µM*
CCCCN(CC)C(=O)CCCn1c(=O)c2cccn2c2ccccc21,·,·,21µM*,?,?,-17%
